The subject of experiment [1] is PRMT1 (protein arginine N-methyltransferase 1). Briefly: PRMT1 binders on small-molecule microarrays, primary screen, biochemical, small-molecule microarray, 635 nm fluorescence (AID 1088).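 Also: binding of Prmt1 protein to compounds spotted on small-molecule microarray slides.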 As to conditions: small-molecule microarray binding, higher = more signal.
A short description of experiment [2]: yeast growth modulation, basal conditions, primary screen, YJM789 clinical isolate, OD600, 24 h (AID 1089).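 Also: growth of clinical yeast isolate S. cerevisiae YJM 789 seeded 1000 cells per well; test concentration not given here.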 As to conditions: S. cerevisiae YJM789 growth, higher = more signal, called active from +8 up or from −8 down.
Experiment [3] is described as follows: fission yeast growth modulation, primary screen, strain 972, OD600, 24 h, no modulator (AID 1090).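 Also: basal condition with compound alone and no growth modifier present; test concentration not given here.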 As to conditions: S. pombe 972 growth, higher = more signal, called active from +8 up or from −8 down.
The nature of experiment [4]: S. cerevisiae growth modulation with rapamycin, primary screen, strain BY4716, OD600, 96 h (AID 1091). Also: test concentration not given here. As to conditions: higher = more signal, called active from +8 up or from −8 down.
Experiment [5] addresses Torsin-1A-interacting protein 2 (Homo sapiens) (UniProt Q8NFQ8). Briefly: LULL1 binders on small-molecule microarray, primary screen, cell lysate, human LULL1 lysate, 635/667 nm fluorescence (AID 1092).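 Also: probe is lysate of COS7 cells overexpressing human LULL1; score merges per-feature 667 nm fluorescence with signal-to-noise.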 The note with it: hLULL1 lysate binding, 635 nm fluorescence, higher = more signal.
A short description of experiment [6]: E. coli growth modulation, two-sided OD650, primary screen, E. coli filamentation project, strain DRC41, 24 h (AID 1093).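 Also: MC1000 strain lacking acrAB efflux and sulA so SOS filamentation is blocked; test concentration not given here.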 The note with it: OD650, 24 h, higher = more signal, called active from +8 up or from −8 down.
Experiment [7] can be described thus: small-molecule microarray binders of probe aLefty2, primary screen, biochemical, biotinylated probe, 635/667 nm fluorescence (AID 1094).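 Also: score merges spot fluorescence near 667 nm with spot signal-to-noise ratio.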 The note with it: higher = more signal.
Experiment [8] has as its system Noggin (protein binding on small-molecule microarray). Put plainly: Noggin binders on small-molecule microarray, primary screen, biochemical, 635/667 nm fluorescence (AID 1095).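 Also: score merges 667 nm feature fluorescence with signal to noise over triplicate slides.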 The note with it: 635 nm fluorescence, higher = more signal.
The target in experiment [9] is Neurogenic locus notch homolog protein 3 (Homo sapiens) (UniProt Q9UM47). Put plainly: NOTCH3 binders on small-molecule microarray, primary screen, biochemical, 635/667 nm fluorescence (AID 1096). The note with it: NOTCH3 binding, 635 nm fluorescence, higher = more signal.
Neurogenic locus notch homolog protein 3 (Homo sapiens), sequence (Q9UM47 whole entry, looked up): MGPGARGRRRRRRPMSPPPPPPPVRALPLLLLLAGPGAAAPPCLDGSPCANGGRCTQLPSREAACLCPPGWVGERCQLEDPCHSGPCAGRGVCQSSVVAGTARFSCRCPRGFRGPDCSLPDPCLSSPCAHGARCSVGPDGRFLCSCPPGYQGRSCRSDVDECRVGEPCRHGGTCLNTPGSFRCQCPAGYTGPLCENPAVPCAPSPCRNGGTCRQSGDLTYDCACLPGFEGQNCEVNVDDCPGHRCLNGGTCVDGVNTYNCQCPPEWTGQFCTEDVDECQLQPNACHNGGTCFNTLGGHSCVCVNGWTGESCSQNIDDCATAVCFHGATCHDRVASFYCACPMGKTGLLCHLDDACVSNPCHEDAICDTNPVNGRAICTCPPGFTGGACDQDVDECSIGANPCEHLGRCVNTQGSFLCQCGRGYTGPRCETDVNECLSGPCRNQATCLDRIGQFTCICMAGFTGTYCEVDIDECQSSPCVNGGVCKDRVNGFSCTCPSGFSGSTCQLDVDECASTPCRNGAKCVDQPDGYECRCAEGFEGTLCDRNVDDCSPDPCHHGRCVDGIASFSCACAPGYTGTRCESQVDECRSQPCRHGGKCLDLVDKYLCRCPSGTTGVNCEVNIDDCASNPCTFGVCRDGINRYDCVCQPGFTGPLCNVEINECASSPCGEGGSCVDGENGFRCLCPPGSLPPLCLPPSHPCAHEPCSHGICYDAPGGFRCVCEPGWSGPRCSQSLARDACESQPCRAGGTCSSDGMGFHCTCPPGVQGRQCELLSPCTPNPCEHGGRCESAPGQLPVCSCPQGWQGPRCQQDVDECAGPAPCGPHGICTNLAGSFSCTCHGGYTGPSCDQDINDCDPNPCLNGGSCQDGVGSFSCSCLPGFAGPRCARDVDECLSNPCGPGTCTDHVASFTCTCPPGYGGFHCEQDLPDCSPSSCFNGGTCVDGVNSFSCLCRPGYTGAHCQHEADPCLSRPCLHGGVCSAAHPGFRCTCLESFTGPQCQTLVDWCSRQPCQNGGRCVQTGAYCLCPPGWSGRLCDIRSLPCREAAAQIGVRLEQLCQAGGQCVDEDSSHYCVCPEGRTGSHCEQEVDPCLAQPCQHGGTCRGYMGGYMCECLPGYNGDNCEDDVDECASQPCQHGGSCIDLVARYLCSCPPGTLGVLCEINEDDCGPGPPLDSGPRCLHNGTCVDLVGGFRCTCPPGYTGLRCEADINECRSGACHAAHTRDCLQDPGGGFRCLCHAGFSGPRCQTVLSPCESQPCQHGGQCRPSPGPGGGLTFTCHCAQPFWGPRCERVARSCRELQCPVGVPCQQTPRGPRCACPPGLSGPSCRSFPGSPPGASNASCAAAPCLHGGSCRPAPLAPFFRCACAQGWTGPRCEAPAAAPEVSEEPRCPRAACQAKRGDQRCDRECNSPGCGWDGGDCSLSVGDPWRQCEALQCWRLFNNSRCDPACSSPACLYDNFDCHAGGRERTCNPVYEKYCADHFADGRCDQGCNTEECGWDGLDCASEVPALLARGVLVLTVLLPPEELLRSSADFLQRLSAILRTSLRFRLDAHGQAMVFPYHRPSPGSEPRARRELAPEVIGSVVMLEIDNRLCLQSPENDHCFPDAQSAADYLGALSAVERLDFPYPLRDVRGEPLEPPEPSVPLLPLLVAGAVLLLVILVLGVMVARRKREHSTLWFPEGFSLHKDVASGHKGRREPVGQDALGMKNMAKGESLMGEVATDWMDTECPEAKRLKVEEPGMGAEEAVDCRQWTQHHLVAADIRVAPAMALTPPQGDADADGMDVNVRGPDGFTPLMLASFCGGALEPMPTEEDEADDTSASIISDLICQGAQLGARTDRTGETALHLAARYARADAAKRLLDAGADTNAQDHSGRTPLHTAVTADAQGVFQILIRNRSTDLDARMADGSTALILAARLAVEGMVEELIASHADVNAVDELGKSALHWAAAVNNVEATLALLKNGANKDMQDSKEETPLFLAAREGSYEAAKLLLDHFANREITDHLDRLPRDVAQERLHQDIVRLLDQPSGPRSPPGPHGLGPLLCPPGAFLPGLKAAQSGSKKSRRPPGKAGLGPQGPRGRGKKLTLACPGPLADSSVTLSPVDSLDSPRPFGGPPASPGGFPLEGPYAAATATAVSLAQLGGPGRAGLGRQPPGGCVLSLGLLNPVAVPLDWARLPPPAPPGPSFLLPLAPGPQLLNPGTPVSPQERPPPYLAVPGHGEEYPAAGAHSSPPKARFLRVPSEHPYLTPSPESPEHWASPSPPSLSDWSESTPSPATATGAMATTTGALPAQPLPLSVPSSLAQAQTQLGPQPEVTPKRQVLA
Experiment [10] in a line: small-molecule microarray binders of probe aEGFR, primary screen, biochemical, biotinylated probe, 635/667 nm fluorescence (AID 1097).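 Also: probe is a biotinylated anti-EGFR antibody binding compounds printed on slides; score combines fluorescence near 667 nm and signal to noise of each spot.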 The note with it: higher = more signal.
The test system of experiment [11] is Plasmodium falciparum Sir2 (PF13_0152, Sir2A). Put plainly: pfSir2 binders on small-molecule microarrays, primary screen, biochemical, small-molecule microarray, 635 nm fluorescence (AID 1098).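 Also: score merges spot fluorescence intensity with its signal-to-noise ratio.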 The note with it: small-molecule microarray binding, fluorescence 635 nm; higher = more signal.
Experiment [12] in a line: small-molecule microarray binders of probe aDKK1, primary screen, biochemical, biotinylated probe, 635/667 nm fluorescence (AID 1099).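 Also: score merges 667nm spot fluorescence with signal to noise across triplicate slides; reference of the scale not given here.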 The note with it: higher = more signal.
Experiment [13] is described as follows: small-molecule microarray binders of probe aCHRDL2, primary screen, biochemical, biotinylated probe, 635/667 nm fluorescence (AID 1100). The note with it: higher = more signal.
Experiment [14] in a line: splicing luciferase reporter signal modulators, primary screen, spliceosome inhibition project, cell-based, HEK293, splice +/- reporter (AID 1101).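 Also: HEK293 cells carrying a splicing-competent luciferase reporter gene; test concentration not given here.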 The note with it: luminescence, 24 h, higher = more signal, called active from +8 up or from −8 down.
Experiment [15] deals with Fibroblast growth factor 10 (Homo sapiens) (UniProt O15520). Put plainly: FGF10 binders on small-molecule microarrays, primary screen, biochemical, small-molecule microarray, 635 nm fluorescence (AID 1102). The note with it: FGF10 binding, fluorescence 635 nm, higher = more signal.
Fibroblast growth factor 10 (Homo sapiens), sequence (O15520 whole entry, looked up): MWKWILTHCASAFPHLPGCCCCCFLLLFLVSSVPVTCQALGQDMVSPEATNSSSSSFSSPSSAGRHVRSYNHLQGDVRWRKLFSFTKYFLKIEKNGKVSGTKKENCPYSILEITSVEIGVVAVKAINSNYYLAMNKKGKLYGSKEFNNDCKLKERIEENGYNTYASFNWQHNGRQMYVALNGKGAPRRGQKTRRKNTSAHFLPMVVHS
Experiment [16] concerns glycogen synthase kinase-3 (GSK3A per assay name; protocol says GSK3B). Briefly: GSK3 binders on small-molecule microarrays, primary screen, biochemical, small-molecule microarray, 635 nm fluorescence, GSK3A (AID 1103). Also: the record names both GSK3A and GSK3B. The note with it: small-molecule microarray binding, fluorescence 635 nm; higher = more signal.
Experiment [17] has as its target Epidermal growth factor receptor (Homo sapiens) (UniProt P00533). Put plainly: EGFR binders on small-molecule microarrays, primary screen, biochemical, small-molecule microarray, 635 nm fluorescence (AID 1104).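 Also: score merges 667 nm emission intensity with spot signal to noise over triplicate slides.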 The note with it: EGFR binding, higher = more signal.
Experiment [18] addresses Follistatin-related protein 3 (Homo sapiens) (UniProt O95633). Put plainly: FSTL3 binders on small-molecule microarrays, primary screen, biochemical, small-molecule microarray, 635 nm fluorescence (AID 1105).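 Also: score merges emission near 667 nm and signal to noise per printed spot across three slides.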 As to conditions: FSTL3 binding, higher = more signal.
Experiment [19] has as its target Dickkopf-related protein 1 (Homo sapiens) (UniProt O94907). Briefly: DKK1 binders on small-molecule microarrays, primary screen, biochemical, small-molecule microarray, 635 nm fluorescence scan (AID 1106).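 Also: score merges emission near 667 nm with signal to noise over three replicate slides.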 The note with it: DKK1 binding, higher = more signal.
In experiment [20] the test system is Inhibin beta A chain (activin A). Briefly: INHBA (activin A) binders on microarrays, primary screen, biochemical, small-molecule microarray, 635 nm fluorescence scan (AID 1107).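 Also: mouse activin A protein probed at 4.33 µg/mL on printed slides; score merges bound-protein fluorescence near 667 nm with spot signal-to-noise.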 The note with it: small-molecule microarray binding, higher = more signal.

Active and inactive are the calls of the source.

Follistatin-related protein 3 (Homo sapiens), sequence (O95633 whole entry, looked up): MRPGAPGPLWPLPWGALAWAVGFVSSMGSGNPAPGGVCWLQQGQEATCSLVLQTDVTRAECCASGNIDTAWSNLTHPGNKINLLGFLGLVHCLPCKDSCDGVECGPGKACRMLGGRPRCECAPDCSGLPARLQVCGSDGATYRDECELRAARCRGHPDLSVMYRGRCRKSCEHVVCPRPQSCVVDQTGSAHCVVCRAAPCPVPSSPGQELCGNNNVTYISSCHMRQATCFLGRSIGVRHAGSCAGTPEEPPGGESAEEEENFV
Dickkopf-related protein 1 (Homo sapiens), sequence (O94907 whole entry, looked up): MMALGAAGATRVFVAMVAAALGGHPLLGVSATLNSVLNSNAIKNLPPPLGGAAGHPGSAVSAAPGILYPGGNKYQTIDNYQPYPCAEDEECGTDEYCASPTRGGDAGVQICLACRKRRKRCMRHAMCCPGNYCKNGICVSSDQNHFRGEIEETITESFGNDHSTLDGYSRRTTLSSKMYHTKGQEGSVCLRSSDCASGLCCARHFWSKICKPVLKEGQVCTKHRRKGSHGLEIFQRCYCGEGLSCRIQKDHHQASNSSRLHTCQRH
Epidermal growth factor receptor (Homo sapiens), sequence (P00533 whole entry, looked up): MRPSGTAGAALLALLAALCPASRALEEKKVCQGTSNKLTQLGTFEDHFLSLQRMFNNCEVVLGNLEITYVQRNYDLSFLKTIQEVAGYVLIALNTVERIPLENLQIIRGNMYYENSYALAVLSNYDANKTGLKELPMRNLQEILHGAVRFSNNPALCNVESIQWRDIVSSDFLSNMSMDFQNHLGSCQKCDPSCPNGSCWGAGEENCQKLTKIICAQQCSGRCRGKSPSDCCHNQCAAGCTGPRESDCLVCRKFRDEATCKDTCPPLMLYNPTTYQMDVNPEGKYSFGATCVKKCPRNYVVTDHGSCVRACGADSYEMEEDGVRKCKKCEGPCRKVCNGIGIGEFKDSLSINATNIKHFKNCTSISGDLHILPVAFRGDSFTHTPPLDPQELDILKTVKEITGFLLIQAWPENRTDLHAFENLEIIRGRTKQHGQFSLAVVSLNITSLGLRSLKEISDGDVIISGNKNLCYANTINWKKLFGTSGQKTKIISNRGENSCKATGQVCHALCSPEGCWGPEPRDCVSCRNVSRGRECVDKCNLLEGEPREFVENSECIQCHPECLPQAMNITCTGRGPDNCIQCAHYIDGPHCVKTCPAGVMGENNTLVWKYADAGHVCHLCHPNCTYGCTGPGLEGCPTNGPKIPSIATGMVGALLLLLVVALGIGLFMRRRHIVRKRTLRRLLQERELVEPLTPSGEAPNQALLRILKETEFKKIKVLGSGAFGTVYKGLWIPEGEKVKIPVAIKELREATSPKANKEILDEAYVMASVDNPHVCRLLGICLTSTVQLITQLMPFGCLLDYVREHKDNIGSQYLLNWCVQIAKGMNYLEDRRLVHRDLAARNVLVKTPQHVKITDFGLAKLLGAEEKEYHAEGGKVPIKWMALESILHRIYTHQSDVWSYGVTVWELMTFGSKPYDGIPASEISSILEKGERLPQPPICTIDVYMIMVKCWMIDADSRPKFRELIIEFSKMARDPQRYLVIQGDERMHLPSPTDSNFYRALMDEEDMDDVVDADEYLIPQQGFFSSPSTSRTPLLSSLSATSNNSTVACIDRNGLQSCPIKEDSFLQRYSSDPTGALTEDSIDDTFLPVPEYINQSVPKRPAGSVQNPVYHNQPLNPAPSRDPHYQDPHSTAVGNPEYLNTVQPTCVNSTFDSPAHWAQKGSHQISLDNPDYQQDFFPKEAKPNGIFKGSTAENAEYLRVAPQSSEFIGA
Torsin-1A-interacting protein 2 (Homo sapiens), sequence (Q8NFQ8 whole entry, looked up): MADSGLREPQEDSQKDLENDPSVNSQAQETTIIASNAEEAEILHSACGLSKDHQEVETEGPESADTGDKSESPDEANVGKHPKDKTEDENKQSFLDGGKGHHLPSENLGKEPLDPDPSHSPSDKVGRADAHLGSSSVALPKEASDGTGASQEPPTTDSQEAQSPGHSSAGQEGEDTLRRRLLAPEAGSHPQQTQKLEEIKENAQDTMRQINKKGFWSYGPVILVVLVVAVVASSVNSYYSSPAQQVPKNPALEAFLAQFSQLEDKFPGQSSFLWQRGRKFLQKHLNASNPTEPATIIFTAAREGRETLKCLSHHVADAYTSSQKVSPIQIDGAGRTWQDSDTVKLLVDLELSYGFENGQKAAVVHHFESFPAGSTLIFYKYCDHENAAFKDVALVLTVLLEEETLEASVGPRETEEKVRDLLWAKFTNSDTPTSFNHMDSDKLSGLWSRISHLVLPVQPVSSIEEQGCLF

Turning to `C=CC[C@]1(C(=O)N(C)C)COC(c2ccc(OCCCO)cc2)=N1`, the composite z-score in experiment [1] was 1.36; in [5], 2.75; in [7], 0.804; in experiment [8], -0.39; in experiment [9], -0.338; in [10] it was 0.367. The composite z-score in [11] is 1.6; in [12], 0.98; in experiment [13] it was 1.26; in [15], 0.772; in experiment [16] it was 0.248; in experiment [17] it was -0.737. Moreover, the composite z-score was -0.438 in [18], -0.0393 in experiment [19] and 0.465 in experiment [20]. For the same compound, the z-score is 0.0794 (inactive) in [2]; -2.04 (inactive) in experiment [3]; -0.95 (inactive) in [4]; -1.46 (inactive) in experiment [6]; -0.858 (inactive) in experiment [14].

Turning to `CCOC(=O)C[C@H]1[C@H](OC(=O)c2ccc(-c3ccccc3)cc2)[C@@H](NC(=O)c2ccc3ccccc3c2)c2cc(OCCCO)ccc2N1C(=O)c1ccccc1`, the composite z-score in [1] was 0.712; in experiment [5] it was 1.69; in [7], -0.141; in experiment [8] it was 0.382; in [9], 0.842; in [10], 0.0914. For the same compound, the composite z-score was 0.34 in experiment [11]; -0.393 in experiment [12]; 0.211 in [13]; 1.28 in experiment [15]; 0.972 in experiment [16]; 0.514 in experiment [17]. Also, the composite z-score is 0.341 in experiment [18], -0.149 in experiment [19] and -0.121 in experiment [20]. The z-score in [2] is 0.806 (inactive); in experiment [3], 1.17 (inactive); in experiment [4] it was 1.26 (inactive); in experiment [6], -1.1 (inactive); in experiment [14], 0.173 (inactive).

In the case of `[N-]=[N+]=NCc1ccccc1C[C@]1(C(=O)N2CCOCC2)N=C(c2ccc(OCCCO)cc2)O[C@H]1c1ccccc1CN=[N+]=[N-]`, the composite z-score in experiment [1] turned out to be 1.56; in experiment [5], 3.61; in [7], 0.747; in experiment [8], 0.809; in [9] it was 0.616; in experiment [10], 0.732. Besides, the composite z-score is 1.33 in experiment [11]; 1.42 in experiment [12]; 1.39 in experiment [13]; 1.39 in [15]; 0.935 in experiment [16]; -0.134 in experiment [17]. For the same compound, the values for the composite z-score in experiment [18], in experiment [19] and in [20] were 0.217, -0.275 and 1.43, respectively. The z-score was 1.66 (inactive) in experiment [2]; 0.284 (inactive) in [3]; 16.6 (active) in [4]; 0.27 (inactive) in experiment [6]; -1.2 (inactive) in [14].

As for `C#CCN([C@H](/C=C/C1CC1)[C@@H](O)Cc1ccccc1)[C@@H](Cc1ccccc1)C(=O)OC`, the composite z-score was 0.447 in experiment [1]; 0.126 in experiment [5]; -0.128 in [7]; 0.237 in experiment [8]; 0.606 in experiment [9]; -0.198 in experiment [10]. Also, the composite z-score is -0.135 in experiment [11]; -0.281 in experiment [12]; 0.0495 in [13]; -0.351 in [15]; -0.604 in experiment [16]; -0.215 in [17]. Also, the composite z-score is 0.232 in experiment [18], -0.0707 in experiment [19] and 0.858 in [20]. For the same compound, the z-score was -0.345 (inactive) in [2]; -0.825 (inactive) in [3]; 0.316 (inactive) in experiment [4]; 0.598 (inactive) in experiment [6]; -0.606 (inactive) in experiment [14].

With `COCCOC(=O)N1C(=O)[C@@]2(c3ccccc31)[C@H](C(=O)N1CCCCCCC1)[C@H]1C(=O)O[C@H](c3ccccc3)[C@H](c3ccccc3)N1[C@@H]2c1ccc(O)cc1`, the composite z-score in experiment [1] came to 1.53; in experiment [5], 4.37; in experiment [7] it was 1.75; in experiment [8], 1.11; in experiment [9], 1.09; in experiment [10], 1.15. For the same compound, the composite z-score was 1.86 in experiment [11]; 2.77 in experiment [12]; 1.76 in experiment [13]; 1.38 in experiment [15]; 1.35 in experiment [16]; 1.32 in experiment [17]. The results for the composite z-score in experiment [18], in [19] and in experiment [20] were 1.68, 1.93 and 1.92, respectively. Also, the z-score in experiment [2] is -1.37 (inactive); in [3] it was -0.268 (inactive); in [4] it was 1.63 (inactive); in experiment [6] it was 1.39 (inactive); in experiment [14], -0.216 (inactive).

The values are drawn from PubChem BioAssay.
